Experimental data reported in ChEMBL document CHEMBL3988442, “University of Dundee, Small-Polar-MMV Screening Library” (2021).
Several values for one entry are separate records, joined by “and”; a condition that tells them apart may be missing. Equal values may be shown once. For some of these results: Potency and affinity values are given separately.

Legend:
Parameters in all cases: scale not given: direction of the effect not stated beside the values
[1] = molecular target: Protein translocase subunit SecA (Escherichia coli (strain K12)) (UniProt P10408); experiment: Assay to Identify E. coli SecA ATPase Inhibitors; type: functional; details: 30 µM
[2] = molecular target: T1, Ubiquitin-activating enzyme e1, putative (Leishmania donovani (strain BPK282A1)) (UniProt E9BSI1); experiment: Leishmania donovani Ubiquitin Activating Enzyme (LdE1); type: functional; details: 30 µM
T1 sequence (whole entry): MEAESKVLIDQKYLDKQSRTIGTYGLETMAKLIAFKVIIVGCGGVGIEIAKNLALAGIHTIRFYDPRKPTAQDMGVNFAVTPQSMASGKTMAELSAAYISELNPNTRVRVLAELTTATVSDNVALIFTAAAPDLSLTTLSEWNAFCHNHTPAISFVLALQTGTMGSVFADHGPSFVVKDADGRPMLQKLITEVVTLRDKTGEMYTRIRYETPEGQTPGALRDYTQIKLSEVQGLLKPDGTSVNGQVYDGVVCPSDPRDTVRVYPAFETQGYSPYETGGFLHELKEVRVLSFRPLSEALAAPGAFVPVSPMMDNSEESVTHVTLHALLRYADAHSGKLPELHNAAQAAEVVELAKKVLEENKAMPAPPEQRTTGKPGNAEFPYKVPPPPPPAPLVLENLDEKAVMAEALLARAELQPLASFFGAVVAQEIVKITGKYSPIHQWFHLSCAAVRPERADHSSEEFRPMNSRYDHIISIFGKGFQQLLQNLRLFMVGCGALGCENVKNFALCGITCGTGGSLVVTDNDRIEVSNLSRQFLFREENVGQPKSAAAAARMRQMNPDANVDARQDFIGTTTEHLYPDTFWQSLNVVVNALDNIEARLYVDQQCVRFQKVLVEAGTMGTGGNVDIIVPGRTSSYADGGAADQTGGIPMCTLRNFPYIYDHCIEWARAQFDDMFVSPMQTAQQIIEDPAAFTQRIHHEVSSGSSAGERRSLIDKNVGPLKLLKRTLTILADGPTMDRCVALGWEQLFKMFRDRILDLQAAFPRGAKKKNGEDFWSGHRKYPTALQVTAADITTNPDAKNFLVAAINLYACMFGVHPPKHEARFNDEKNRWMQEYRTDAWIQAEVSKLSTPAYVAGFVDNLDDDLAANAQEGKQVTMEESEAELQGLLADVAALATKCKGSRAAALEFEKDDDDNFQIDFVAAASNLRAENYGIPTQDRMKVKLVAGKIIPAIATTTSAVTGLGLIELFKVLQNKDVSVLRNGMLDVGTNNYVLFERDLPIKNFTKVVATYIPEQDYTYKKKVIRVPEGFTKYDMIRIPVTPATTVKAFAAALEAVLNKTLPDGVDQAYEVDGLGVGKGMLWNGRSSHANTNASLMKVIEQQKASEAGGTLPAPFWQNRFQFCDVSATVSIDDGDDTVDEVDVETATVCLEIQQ

[3] = molecular target: Sialic acid-binding Ig-like lectin 9 (Homo sapiens) (UniProt Q9Y336); experiment: Hs-Siglec9 ALPHAscreen SOP 20170721; details: 10 µM
[4] = system: Trypanosoma cruzi; experiment: Trypanosoma cruzi phosphomannomutase and mannose-1-phosphate guanylyltransferase assay; type: functional; details: 10 µM
[5] = molecular target: T2, Arginase-2, mitochondrial (Homo sapiens) (UniProt P78540); experiment: in vitro enzyme assay to detect the production of urea directly proportional to the activity of Arginase II; type: functional; also: in the data most compounds retested in dose-response had high values
T2 sequence (whole entry): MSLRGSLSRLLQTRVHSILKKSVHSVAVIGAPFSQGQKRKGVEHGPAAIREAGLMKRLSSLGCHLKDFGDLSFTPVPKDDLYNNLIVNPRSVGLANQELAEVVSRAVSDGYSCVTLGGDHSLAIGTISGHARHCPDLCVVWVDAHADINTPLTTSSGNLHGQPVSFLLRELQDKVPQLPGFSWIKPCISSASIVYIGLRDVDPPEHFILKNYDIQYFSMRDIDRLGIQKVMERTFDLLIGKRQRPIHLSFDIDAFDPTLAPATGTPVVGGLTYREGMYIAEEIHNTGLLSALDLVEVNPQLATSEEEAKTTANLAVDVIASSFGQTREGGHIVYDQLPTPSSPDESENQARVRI

[6] = molecular target: T3, Proteasome subunit beta (Trypanosoma cruzi) (UniProt O96673); experiment: Trypanosoma cruzi proteasome chymotrypsin-like activity (TcProtChymo) assay.; also: in the data most compounds retested in dose-response had high values; type: functional; details: 9.37 µM
T3 sequence (whole entry): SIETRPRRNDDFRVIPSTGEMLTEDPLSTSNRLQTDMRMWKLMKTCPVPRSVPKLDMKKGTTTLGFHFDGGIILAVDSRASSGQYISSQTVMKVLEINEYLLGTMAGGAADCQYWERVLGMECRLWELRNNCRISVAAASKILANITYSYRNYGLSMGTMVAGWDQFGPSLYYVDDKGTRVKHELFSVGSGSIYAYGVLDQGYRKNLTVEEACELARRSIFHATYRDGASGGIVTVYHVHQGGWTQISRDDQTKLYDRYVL

[7] = system: N/A; experiment: Trypanosoma cruzi proteasome luciferase counter-screen; type: functional; details: 9.37 µM
[8] = species: Homo sapiens; experiment: To identify inhibition of the IFN signalling (Jak-Stat) pathway via expression of an eGFP reporter gene under the control of an IFN-stimulated response element (ISRE) containing MxA promoter.; type: functional; details: 30 µM
[9] = molecular target: T4, Tyrosyl-tRNA synthetase, putative (Trypanosoma cruzi (strain CL Brener)) (UniProt Q4DSP6); experiment: Trypanosoma cruzi tyrosyl tRNA synthetase (TcYRS) _High Tyrosine SOP; type: functional; details: 30 µM; also: in the data most compounds retested in dose-response had high values
T4 sequence (whole entry): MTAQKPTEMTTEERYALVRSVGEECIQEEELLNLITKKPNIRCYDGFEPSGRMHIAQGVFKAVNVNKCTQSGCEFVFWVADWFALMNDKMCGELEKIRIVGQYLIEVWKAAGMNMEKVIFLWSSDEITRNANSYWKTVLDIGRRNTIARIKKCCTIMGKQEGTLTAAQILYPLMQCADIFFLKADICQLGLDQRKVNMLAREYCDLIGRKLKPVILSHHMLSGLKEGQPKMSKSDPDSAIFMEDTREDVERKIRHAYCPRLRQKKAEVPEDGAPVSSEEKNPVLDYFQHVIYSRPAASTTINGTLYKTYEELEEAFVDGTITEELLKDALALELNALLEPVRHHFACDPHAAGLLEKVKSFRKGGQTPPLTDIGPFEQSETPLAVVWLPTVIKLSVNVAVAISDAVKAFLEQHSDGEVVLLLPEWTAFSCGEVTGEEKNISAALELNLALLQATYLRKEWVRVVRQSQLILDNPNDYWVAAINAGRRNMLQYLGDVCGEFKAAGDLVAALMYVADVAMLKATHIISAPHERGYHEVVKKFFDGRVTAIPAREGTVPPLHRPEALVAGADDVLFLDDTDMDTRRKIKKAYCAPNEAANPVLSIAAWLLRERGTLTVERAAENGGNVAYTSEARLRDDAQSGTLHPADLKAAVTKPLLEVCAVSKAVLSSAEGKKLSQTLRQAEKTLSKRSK

[10] = molecular target: T4, Tyrosyl-tRNA synthetase, putative (Trypanosoma cruzi (strain CL Brener)); experiment: Trypanosoma cruzi tyrosyl tRNA synthetase (TcYRS) SOP; type: functional; details: 30 µM
[11] = molecular target: Chromo domain-containing protein 1 (Saccharomyces cerevisiae (strain ATCC 204508 / S288c) (Baker's yeast)) (UniProt P32657); experiment: ScCHD-1 Enzyme Inhibition Assay; type: functional; details: 30 µM; also: in the data most compounds retested in dose-response had high values
[12] = molecular target: AMP-activated protein kinase, AMPK (Homo sapiens) (UniProt P54646+O43741+P54619+Q9UGJ0+Q9Y478+Q13131+Q9UGI9); experiment: AMP-dependent Kinase enzyme assay. An in vitro enzyme assay that detects ADP turnover that is directly proportional to AMPK activity. This uses naive AMPK that is activated during the assay with MK-8722; type: functional; details: 30 µM

Protein translocase subunit SecA (Escherichia coli (strain K12)), sequence (P10408 whole entry): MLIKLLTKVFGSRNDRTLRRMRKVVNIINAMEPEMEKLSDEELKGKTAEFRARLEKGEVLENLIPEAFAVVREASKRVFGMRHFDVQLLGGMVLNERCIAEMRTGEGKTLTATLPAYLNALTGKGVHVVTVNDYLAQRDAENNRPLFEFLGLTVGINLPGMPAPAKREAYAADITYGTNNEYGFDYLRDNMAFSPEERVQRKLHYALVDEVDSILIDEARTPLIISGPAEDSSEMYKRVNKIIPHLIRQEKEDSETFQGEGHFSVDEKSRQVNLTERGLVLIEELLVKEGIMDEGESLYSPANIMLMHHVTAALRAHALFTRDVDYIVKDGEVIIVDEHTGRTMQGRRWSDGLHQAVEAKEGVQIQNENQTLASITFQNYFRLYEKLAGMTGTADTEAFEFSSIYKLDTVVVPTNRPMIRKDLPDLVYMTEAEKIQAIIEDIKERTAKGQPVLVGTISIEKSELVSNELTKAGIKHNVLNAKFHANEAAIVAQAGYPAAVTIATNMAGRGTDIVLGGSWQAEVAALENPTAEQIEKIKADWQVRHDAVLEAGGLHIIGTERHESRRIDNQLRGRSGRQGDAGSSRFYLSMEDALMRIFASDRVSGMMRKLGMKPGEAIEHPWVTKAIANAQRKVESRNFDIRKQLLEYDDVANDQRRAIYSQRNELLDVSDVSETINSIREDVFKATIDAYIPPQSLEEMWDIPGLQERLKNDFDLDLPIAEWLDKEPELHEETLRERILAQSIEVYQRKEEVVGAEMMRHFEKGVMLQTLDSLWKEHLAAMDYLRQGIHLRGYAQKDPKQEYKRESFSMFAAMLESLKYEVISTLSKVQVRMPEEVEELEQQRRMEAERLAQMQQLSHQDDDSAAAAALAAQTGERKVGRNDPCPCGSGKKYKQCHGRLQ
Chromo domain-containing protein 1 (Saccharomyces cerevisiae (strain ATCC 204508 / S288c) (Baker's yeast)), sequence (P32657 whole entry, the tested form may be a part): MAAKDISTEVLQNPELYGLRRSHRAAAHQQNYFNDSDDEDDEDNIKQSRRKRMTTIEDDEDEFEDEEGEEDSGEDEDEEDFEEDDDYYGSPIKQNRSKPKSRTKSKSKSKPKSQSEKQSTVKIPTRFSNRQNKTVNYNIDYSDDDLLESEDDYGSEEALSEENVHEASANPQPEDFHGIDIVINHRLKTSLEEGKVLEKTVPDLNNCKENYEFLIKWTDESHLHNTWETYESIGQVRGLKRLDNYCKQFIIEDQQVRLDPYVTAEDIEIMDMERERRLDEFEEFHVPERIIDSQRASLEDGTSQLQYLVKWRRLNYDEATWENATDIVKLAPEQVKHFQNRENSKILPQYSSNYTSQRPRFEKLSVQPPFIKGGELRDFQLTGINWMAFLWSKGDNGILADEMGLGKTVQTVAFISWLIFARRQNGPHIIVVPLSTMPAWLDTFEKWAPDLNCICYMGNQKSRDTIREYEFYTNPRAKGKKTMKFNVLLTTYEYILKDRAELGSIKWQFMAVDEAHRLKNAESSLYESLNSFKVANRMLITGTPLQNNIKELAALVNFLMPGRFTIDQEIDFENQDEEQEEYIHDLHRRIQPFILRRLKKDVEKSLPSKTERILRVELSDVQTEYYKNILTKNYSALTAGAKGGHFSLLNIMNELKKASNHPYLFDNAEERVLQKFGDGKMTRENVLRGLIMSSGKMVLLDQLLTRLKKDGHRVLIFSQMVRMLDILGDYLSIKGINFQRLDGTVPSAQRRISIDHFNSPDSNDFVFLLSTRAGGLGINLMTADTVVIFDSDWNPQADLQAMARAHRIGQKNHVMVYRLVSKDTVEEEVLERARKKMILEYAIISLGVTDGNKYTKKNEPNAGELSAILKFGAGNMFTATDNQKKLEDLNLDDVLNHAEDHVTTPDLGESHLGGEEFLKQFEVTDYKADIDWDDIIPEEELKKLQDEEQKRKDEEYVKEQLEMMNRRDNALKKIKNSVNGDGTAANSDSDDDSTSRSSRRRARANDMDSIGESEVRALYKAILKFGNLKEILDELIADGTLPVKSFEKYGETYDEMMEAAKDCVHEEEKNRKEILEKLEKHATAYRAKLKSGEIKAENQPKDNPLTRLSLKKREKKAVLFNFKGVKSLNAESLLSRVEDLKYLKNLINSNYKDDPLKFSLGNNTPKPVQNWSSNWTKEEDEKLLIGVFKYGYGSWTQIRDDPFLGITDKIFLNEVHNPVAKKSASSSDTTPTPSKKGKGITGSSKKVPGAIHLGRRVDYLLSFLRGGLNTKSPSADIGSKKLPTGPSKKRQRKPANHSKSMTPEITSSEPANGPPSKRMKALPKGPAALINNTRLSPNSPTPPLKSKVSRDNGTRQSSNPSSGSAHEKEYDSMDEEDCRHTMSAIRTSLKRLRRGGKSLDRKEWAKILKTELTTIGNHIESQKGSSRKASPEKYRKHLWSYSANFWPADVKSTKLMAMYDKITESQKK
Sialic acid-binding Ig-like lectin 9 (Homo sapiens), sequence (Q9Y336 whole entry): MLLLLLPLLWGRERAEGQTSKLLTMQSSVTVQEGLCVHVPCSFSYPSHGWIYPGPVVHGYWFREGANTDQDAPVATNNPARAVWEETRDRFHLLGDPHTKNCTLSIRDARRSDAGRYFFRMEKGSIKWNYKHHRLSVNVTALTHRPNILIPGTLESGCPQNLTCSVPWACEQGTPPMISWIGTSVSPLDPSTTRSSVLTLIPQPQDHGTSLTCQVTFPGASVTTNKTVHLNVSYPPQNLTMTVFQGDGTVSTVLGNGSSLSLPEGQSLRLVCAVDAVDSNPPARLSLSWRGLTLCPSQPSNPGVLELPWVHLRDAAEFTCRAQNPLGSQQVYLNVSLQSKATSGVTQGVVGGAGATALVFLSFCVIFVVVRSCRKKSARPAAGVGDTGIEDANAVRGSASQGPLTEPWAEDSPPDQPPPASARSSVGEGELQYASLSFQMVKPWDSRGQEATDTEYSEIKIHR

SMILES: O=C(NCCCN1CCOCC1)c1ccn(-c2ccc3ccccn23)n1
- Percent Effect [1]: -0.779%
- Percent Effect [2]: 6.49%
- Percent Effect [3]: 1.13%
- Percent Effect [4]: -2.43%
- Percent Effect ([5]; 33.3 µM): -4.05%
- Percent Effect [6]: 30.3% and 30.6% and 42.5%
- Percent Effect [7]: 15% and 12%
- Percent Effect [8]: 5.6%
- Percent Effect [9]: 8.95%
- Percent Effect [10]: 7.69%
- Percent Effect [11]: 1.74%

SMILES: c1ccc(-c2ccc(C3CNCCO3)nc2)cc1 (centres undefined)
- Percent Effect [1]: -1.91%
- Percent Effect [2]: 14.7%
- Percent Effect [3]: -4.38%
- Percent Effect [4]: -2.37%
- Percent Effect ([5]; 33.3 µM): -3.1%
- Percent Effect [6]: 41% and 49.8% and 42.6%
- Percent Effect [7]: 18% and 21%
- Percent Effect [8]: -23.6%
- Percent Effect [9]: 3.17%
- Percent Effect [10]: 7.5%
- Percent Effect [11]: -25.7%

SMILES: Cn1nc2c(cc1=O)CN(Cc1nnc(-c3ccc(F)cc3)o1)CC2
- Percent Effect [1]: -0.335%
- Percent Effect [2]: 7.69%
- Percent Effect [3]: -9.64%
- Percent Effect [4]: -6.48%
- Percent Effect ([5]; 33.3 µM): 7.79%
- Percent Effect [6]: 6.23%
- Percent Effect [8]: 30.1%
- Percent Effect [9]: 0.478%
- Percent Effect [10]: 6.02%
- Percent Effect [11]: -4.76%

SMILES: Cc1cn2c(n1)CCC(NC(=O)c1nc(C)ncc1Cl)C2 (centres undefined)
- Percent Effect [1]: -5.44%
- Percent Effect [2]: 7.79%
- Percent Effect [12]: 5.82%
- Percent Effect [3]: 3.39%
- Percent Effect [4]: 4.41%
- Percent Effect ([5]; 33.3 µM): 1.05%
- Percent Effect [6]: 8.49%
- Percent Effect [8]: -7.16%
- Percent Effect [9]: 4.76%
- Percent Effect [10]: 18.8%
- Percent Effect [11]: -23.3%

SMILES: Nc1nc(CCC(=O)N2CCOC(CC3CCCCC3)C2)cs1 (centres undefined)
- Percent Effect [1]: -7.43%
- Percent Effect [2]: 0%
- Percent Effect [3]: 6.25%
- Percent Effect [4]: 11.3%
- Percent Effect ([5]; 30 µM): 3.78%
- Percent Effect ([5]; 33.3 µM): -2.45%
- Percent Effect [6]: 3.25%
- Percent Effect [8]: 10.9%
- Percent Effect [9]: 9.04%
- Percent Effect [10]: 19.5%
- Percent Effect [11]: 5.38%

SMILES: c1csc(-c2nc(CNC3CCc4ncnn4C3)cs2)c1 (centres undefined)
- Percent Effect [1]: -3.1%
- Percent Effect [2]: 10.3%
- Percent Effect [3]: 2.55%
- Percent Effect [4]: 0.469%
- Percent Effect ([5]; 33.3 µM): 2.05%
- Percent Effect [6]: 7.93%
- Percent Effect [8]: 0.908%
- Percent Effect [9]: 6.22%
- Percent Effect [10]: 18.1%
- Percent Effect [11]: 1.57%
